VACV Venus inh – inhibitors of vaccinia virus (Venus reporter); Vaccinia virus Venus reporter expression, fluorescence; Potency, µM (highest dose often 36.5 µM), usual class: inhibitors; 0.46% of 330,000 active; calls by dose curve; tested in A549 cells; further: nearly all actives have a fitted effect of over 30% in size
FMDV antiviral – antivirals against foot and mouth disease virus; Potency, µM (highest dose often 57.9 µM), actives largely listed as inhibitors; FMDV antiviral cell-based qHTS; 1.2% of 410,000 active; AID 1159524; calls by dose curve; tested in HEK293T cells; further: read-out not given here; nearly all actives have a fitted effect of over 45% in size
Sm TGR inh – blocks Schistosoma mansoni thioredoxin glutathione reductase; Q962Y6; purified TGR, DTNB reduction, TNB absorbance 405 nm; Potency, µM (top dose mostly 114 µM), hits mostly inhibitors; 3% of 360,000 active; active means well fitted inhibition curve with a large enough effect; inconclusive means small, poorly fitted or top-dose-only effect; inactive means no such curve, though single readings can be large or run the other way; further: nearly all actives have a fitted effect of over 60% in size
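TGR 20 nM + NADPH 100 uM (dispensed conc.), cpd preinc 15 min RT; start with NADPH (500 uM addition) then DTNB (15 mM addition). Kinetic TNB absorbance, 405 nm filter. Four-parameter Hill fit across titration.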
VACV mCherry inh – vaccinia inhibition (mCherry reporter) | AID 720579 | Vaccinia virus mCherry reporter infection, fluorescence | 0.63% of 310,000 active | Potency, µM (top dose mostly 36.5 µM), most hits filed as inhibitors; calls by dose curve; tested in A549 cells; further: nearly all actives have a fitted effect of over 35% in size
Lassa entry inh – inhibitors of Lassa virus binding or cell entry; Lassa virus pseudotype entry inhibition, cell reporter; Potency, µM (highest dose often 37.9 µM), usual class: inhibitors; 1.2% of 300,000 active; calls by dose curve; tested in HEK293 cells; further: nearly all actives have a fitted effect of over 50% in size
Marburg entry inh – Marburg virus entry inhibition. Marburg virus pseudotyped entry inhibition, cell reporter. 1.8% of 300,000 active. Potency, µM (highest dose often 37.8 µM), most hits filed as inhibitors; calls by dose curve; tested in HEK293 cells
Large screens that a line does not name were inactive. Only some compounds are listed: those with a hit (about 5.4% of all), similar ones and a draw of the others.

COc1ccc(NC(=O)Cn2c(=O)n(-c3ccc(Cl)cc3)c(=O)c3c(C)c(C(=O)N(C)C)sc32)cc1Cl	none (no result: Marburg entry inh)
CCOC(=O)[C@]12Cc3ccccc3[C@H]1N(C(C)C)C(=O)c1cc(OC)ccc12	VACV Venus inh inconclusive, FMDV antiviral 28.2µM, VACV mCherry inh inconclusive (no result: Sm TGR inh, Lassa entry inh, Marburg entry inh)
CC(=O)C1=C(C)OC(N)=C(C#N)C1c1cc([N+](=O)[O-])ccc1Cl (stereo not drawn)	Sm TGR inh 22.4µM, Marburg entry inh inconclusive
CC1CC(=O)c2c(cc3c(-c4c(O)cc(O)c5c(O)c6c(cc45)OC(C)CC6=O)c(O)cc(O)c3c2O)O1 (stereo not drawn)	VACV Venus inh 14.1µM, FMDV antiviral 35.5µM, VACV mCherry inh 10µM (no result: Lassa entry inh, Marburg entry inh)
COc1ccc(CC(=O)N(Cc2nc(-c3ccc(C)cc3)no2)C(C)C)cc1	none
Nc1c(C(=O)NCc2ccco2)c2nc3ccccc3nc2n1CCc1ccccc1F	FMDV antiviral inconclusive, Sm TGR inh 25µM, Marburg entry inh inconclusive (no result: VACV Venus inh, VACV mCherry inh)
COc1ccc(Cn2c(N)c(C(=O)NCc3ccco3)c3nc4ccccc4nc32)cc1	Lassa entry inh inconclusive, Marburg entry inh inconclusive
COc1ccc(CCn2c(N)c(C(=O)NCc3ccco3)c3nc4ccccc4nc32)cc1OC	Sm TGR inh 16µM, Lassa entry inh inconclusive, Marburg entry inh inconclusive (no result: FMDV antiviral)
O=C(N[C@@H](Cc1ccccc1)C(=O)CCl)OCc1ccccc1	VACV Venus inh 10µM, FMDV antiviral 32µM, VACV mCherry inh 10µM, Lassa entry inh 3.3µM, Marburg entry inh 16µM
COc1ccc(-n2c(N)c(C(=O)NCc3ccco3)c3nc4ccccc4nc32)c(OC)c1	VACV Venus inh inconclusive, FMDV antiviral inconclusive, Sm TGR inh 25µM, Marburg entry inh inconclusive
CC(C)[C@H](NC(=O)OCc1ccccc1)C(=O)N[C@H](C=O)Cc1ccccc1	Marburg entry inh 0.65µM (no result: Sm TGR inh)
CCOC(=O)C1=C(C)NC(=O)N[C@H]1c1ccc2c(c1)OCO2	none (no result: VACV Venus inh, FMDV antiviral, Sm TGR inh, VACV mCherry inh, Lassa entry inh)
CCOc1cc(C2CC(=O)Nc3c2c(C)nn3-c2nc(C)cc(C)n2)ccc1O (stereo not drawn)	none
CCCOC(=O)Nc1ccc([As](=O)(O)O)cc1NC(=O)OCCC	Sm TGR inh 13µM
Cc1ccc(NC(=O)COC(=O)/C=C/c2ccco2)cc1S(=O)(=O)N(C)C	Sm TGR inh 25.1µM
COC(=O)C1=C(C)N(Cc2ccco2)C(=O)N[C@H]1c1ccc(Br)cc1	Sm TGR inh 35µM, Lassa entry inh inconclusive (no result: VACV Venus inh, FMDV antiviral, VACV mCherry inh)
CCCCCCn1c(N)c(C(=O)NCCN2CCOCC2)c2nc3ccccc3nc21	VACV Venus inh inconclusive, FMDV antiviral 11µM, Sm TGR inh inconclusive, Lassa entry inh inconclusive, Marburg entry inh inconclusive (no result: VACV mCherry inh)
O=C(N/N=C/C(Br)=C/c1ccccc1)C(O)c1ccccc1 (stereo not drawn)	Lassa entry inh inconclusive, Marburg entry inh inconclusive
CCOC(=O)Nc1ccc(C)cc1NC(=O)OCC	none
CCOc1ccc(-c2cc(C(=O)NCc3ccccc3Cl)c3ccccc3n2)cc1	none (no result: Marburg entry inh)
CSc1ccc(C2C(C#N)=C(N)Oc3c2ccc(=O)c2c(C)oc(C)c32)cc1 (stereo not drawn)	Sm TGR inh 28.2µM, Marburg entry inh inconclusive (no result: VACV mCherry inh)
CCOC(=O)c1c(CN(C)C)oc2cc(CN(C)C)c(O)c(CSc3ccccc3)c12	Marburg entry inh 10µM (no result: VACV mCherry inh)
COC(=O)C1=C(C)N(Cc2ccco2)C(=O)N[C@H]1c1ccccc1	Sm TGR inh 20µM (no result: VACV Venus inh, FMDV antiviral, VACV mCherry inh)
Cc1cccc(N2CCN(C(=O)c3c(Cl)cnn3C)CC2)c1C	FMDV antiviral inconclusive, Lassa entry inh 11.2µM, Marburg entry inh inconclusive
CC(=NCCc1c[nH]c2ccccc12)c1c(O)n(Cc2ccccc2)c(=O)[nH]c1=O	FMDV antiviral inconclusive, Lassa entry inh 11.2µM, Marburg entry inh inconclusive
Cc1ccc(C(=O)N(Cc2ccc(N(C)C)cc2)CC2CCCO2)cc1 (stereo not drawn)	Lassa entry inh inconclusive
CCN(CC)S(=O)(=O)c1cccc(NC(=O)COC(=O)/C=C/c2ccco2)c1	Sm TGR inh 22.4µM
Cc1ccc2c(CC(=O)NCc3ccccc3)coc2c1C	Marburg entry inh inconclusive
COc1ccccc1NC(=O)N1CCN(c2nnc(C)c3c(C)n(-c4ccccc4)nc23)CC1	none (no result: Marburg entry inh)
COc1ccc(CCNC(=O)c2c(N)n(CCN3CCOCC3)c3nc4ccccc4nc23)cc1OC	VACV Venus inh inconclusive, VACV mCherry inh inconclusive, Lassa entry inh 18µM, Marburg entry inh inconclusive (no result: FMDV antiviral)
O=C(N[C@@H](Cc1ccccc1)C(=O)N[C@@H](Cc1ccccc1)C(=O)O)OCc1ccccc1	none (no result: Lassa entry inh, Marburg entry inh)
COc1ccc(C(=O)n2cc(C(=O)c3cc(C)ccc3O)cn2)cc1	Marburg entry inh inconclusive

Screening data from PubChem BioAssay.
